Test results: PubChem BioAssay AID1224921 (Broad Institute, 2016)
In all, about 1,400 compounds went through this assay and about 350 (25%) were called active. About 2% were inconclusive and are not listed. The rule behind the calls is not given here. The list is a sample of the results. Measured potencies and affinities stand elsewhere.

Assay: inhibitors of Clostridioides difficile proliferation – 4-point retest, confirmation (AID 1224921);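 note: plate controls were DMSO wells for no effect and levofloxacin 16 µg/mL wells for full effect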
Conditions: Clostridioides difficile clinical isolate growth, OD600, 24 h, stronger effect = lower value; at 30 µM unless noted

Max activity, inactive:
C[C@H]1CN([C@@H](C)CO)S(=O)(=O)c2ccc(C#CCC3CCCC3)cc2O[C@@H]1CN(C)C(=O)CC1CC1 19.7% [at 8 µM]
CO[C@H]1CN(C)C(=O)c2ccc(NC(=O)c3nc4ccccc4s3)cc2OC[C@H](C)N(Cc2cccnc2)C[C@H]1C 37.7%
CO[C@@H]1CN(C)C(=O)c2cc(NC(=O)Nc3ccccc3Cl)ccc2OC[C@@H](C)N(S(C)(=O)=O)C[C@H]1C -12.2% [at 0.5 µM]
O=C(CN1CCOCC1)N[C@@H]1CC[C@@H](CCNS(=O)(=O)c2ccccc2F)O[C@@H]1CO -8.89% [at 0.5 µM]
C[C@@H]1CN([C@@H](C)CO)C(=O)c2ccccc2-c2ccccc2CO[C@H]1CN(C)S(=O)(=O)c1ccc(Cl)cc1 33.2% [at 35 µM]
C[C@H](CO)N1C[C@H](C)[C@H](CN(C)S(=O)(=O)c2ccccc2)Oc2ccc(NC(=O)Nc3cccc4ccccc34)cc2C1=O -17.7% [at 8 µM]
C[C@H](CO)N1C[C@H](C)[C@@H](CN(C)Cc2ccc3c(c2)OCO3)Oc2c(NC(=O)Nc3ccc(C(F)(F)F)cc3)cccc2C1=O 43.3%
C[C@@H]1CN([C@@H](C)CO)C(=O)c2cccc(NC(=O)Nc3ccc(F)cc3)c2O[C@H]1CN(C)CC1CCCCC1 13.5% [at 8 µM]
C[C@@H]1CN([C@H](C)CO)C(=O)c2cccc(NC(=O)Nc3ccc(C(F)(F)F)cc3)c2O[C@H]1CN(C)Cc1ccc2c(c1)OCO2 43.4% [at 8 µM]
C[C@H](CO)N1C[C@H](C)[C@H](CN(C)C(=O)NC2CCCCC2)Oc2c(NC(=O)Nc3ccc(C(F)(F)F)cc3)cccc2C1=O 35.7% [at 1.95 µM]
CCCC(=O)Nc1ccc2c(c1)OC[C@H](C)N(CCc1ccccc1)C[C@@H](C)[C@@H](OC)CN(C)C2=O -11.5% [at 0.5 µM]
C[C@@H]1CN([C@@H](C)CO)C(=O)Cc2cc(N(C)C)ccc2O[C@H]1CN(C)Cc1ccc(-c2ccccc2)cc1 20.5% [at 8 µM]
C#CCNC(=O)C1=C[C@H](c2cn(C(C)=O)c3ccccc23)C[C@H](OCc2ccc(CO)cc2)O1 -9.52% [at 0.5 µM]
O=C(N[C@H]1C=C[C@@H](CC(=O)N2CCOCC2)O[C@@H]1CO)c1cccc(F)c1 -5.96%
C[C@@H]1CCCCO[C@H](CN(C)CC2CC2)[C@H](C)CN([C@@H](C)CO)C(=O)c2cc(NC(=O)Nc3cccc4ccccc34)ccc2O1 13.7%
CCc1cnc(N2[C@H](CO)[C@H](c3ccc(C#CC(C)C)cc3)[C@@H]2C#N)s1 17% [at 1.95 µM]
CC(C)CC#Cc1ccc2c(c1)O[C@H](CN(C)Cc1cccnc1)[C@@H](C)CN([C@H](C)CO)S2(=O)=O 42.9%
CC(C)Cc1ccc(CN2CC[C@@H](NC(=O)c3ccccc3)C2)cc1 20.1% [at 8 µM]
C[C@H](CO)N1C[C@H](C)[C@@H](CN(C)C(=O)Nc2ccc(C(F)(F)F)cc2)Oc2c(NC(=O)c3ccc(-c4nccs4)cc3)cccc2C1=O 7.84%
O=S(=O)(NCC[C@H]1CC[C@H](NS(=O)(=O)c2ccccc2Cl)[C@H](CO)O1)c1ccc(Cl)cc1 10% [at 7.5 µM]
O=C(NCC[C@@H]1CC[C@H](NC(=O)Nc2cc(F)ccc2F)[C@H](CO)O1)Nc1ccc(Cl)cc1 -10.4% [at 0.5 µM]
O=C(C[C@@H]1CC[C@H](NC(=O)Nc2cc(F)ccc2F)[C@H](CO)O1)NCc1ccc2c(c1)OCO2 4.18% [at 8 µM]
CC(C)NC(=O)NCC[C@H]1CC[C@@H](NS(=O)(=O)c2ccc(Oc3ccccc3)cc2)[C@@H](CO)O1 13.9% [at 35 µM]
Cc1ccc(S(=O)(=O)N[C@H]2CC[C@H](CCNS(=O)(=O)Cc3ccccc3)O[C@H]2CO)cc1 -13.6% [at 7.5 µM]
CC(C)NC(=O)NCC[C@H]1CC[C@@H](NS(=O)(=O)c2ccc(Oc3ccccc3)cc2)[C@H](CO)O1 9.67%
CC(C)CC#Cc1ccc2c(c1)O[C@@H](CN(C)C(=O)c1ccccc1)[C@@H](C)CN([C@@H](C)CO)S2(=O)=O 35.1%
CC(=O)N(C)C[C@H]1Oc2ncc(-c3ccc(C#N)cc3)cc2C(=O)N([C@H](C)CO)C[C@H]1C -10.1% [at 1.95 µM]
CO[C@H]1CN(C)C(=O)c2cc(NS(=O)(=O)c3cccc(F)c3)ccc2OC[C@H](C)N(Cc2cc(F)ccc2F)C[C@H]1C 7.97%
CCC(=O)Nc1ccc2c(c1)C(=O)N(C)C[C@@H](OC)[C@@H](C)CN(C(=O)CN1CCOCC1)[C@H](C)CO2 18.1%
CCCN1C[C@H](C)[C@H](OC)CN(C)C(=O)c2cc(NC(=O)c3cccc(OC)c3)ccc2OC[C@@H]1C -8.29% [at 0.5 µM]
C[C@H](CO)N1C[C@H](C)[C@@H](CN(C)Cc2ccc3c(c2)OCO3)Oc2ccc(NC(=O)Nc3ccc4c(c3)OCO4)cc2C1=O -9.66% [at 8 µM]
C[C@H](CO)N1C[C@H](C)[C@@H](CN(C)S(=O)(=O)CC(F)(F)F)OCc2ccccc2-c2c(n(C)c3ccccc23)C1=O 24.2%
CC(C)CC#Cc1ccc2c(c1)O[C@@H](CN(C)Cc1ccncc1)[C@H](C)CN([C@H](C)CO)S2(=O)=O 18.2% [at 8 µM]
C[C@@H]1CN([C@@H](C)CO)S(=O)(=O)c2ccc(C#CCC3CCCC3)cc2O[C@H]1CN(C)C(=O)CC1CC1 -15.8% [at 1.95 µM]
O=C(C[C@H]1CC[C@H](NC(=O)CCN2CCCCC2)[C@H](CO)O1)Nc1nccs1 -18.1% [at 8 µM]
CC(=O)N(C)C[C@@H]1Oc2ncc(C#Cc3ccc(F)cc3)cc2C(=O)N([C@@H](C)CO)C[C@H]1C 24.8%
C[C@@H]1CN([C@@H](C)CO)C(=O)c2cc(C#CC3CCCCC3)cnc2O[C@@H]1CN(C)Cc1cccnc1 58.9%
C[C@@H]1CN([C@@H](C)CO)C(=O)c2cc(C#CC3CCCCC3)cnc2O[C@H]1CN(C)Cc1cccnc1 21.1%
COc1ccc(C#Cc2cnc3c(c2)C(=O)N([C@@H](C)CO)C[C@H](C)[C@@H](CN(C)CC2CCOCC2)O3)cc1 8.65% [at 8 µM]
C[C@H](O)C#Cc1cnc2c(c1)C(=O)N([C@@H](C)CO)C[C@H](C)[C@H](CN(C)Cc1ccc(-c3ccccc3)cc1)O2 31.6%
CCCNC(=O)N(C)C[C@H]1Oc2ncc(C#CCc3ccccc3)cc2C(=O)N([C@@H](C)CO)C[C@@H]1C 16.1%
CCCN1C[C@@H](C)[C@@H](OC)CN(C)C(=O)c2cc(NC(=O)c3cccc(F)c3)ccc2OC[C@H]1C -11.3% [at 1.95 µM]
CO[C@@H]1CN(C)C(=O)c2cc(NC(C)=O)ccc2OC[C@@H](C)N(C(=O)c2ccccn2)C[C@@H]1C -15.1% [at 8 µM]
C[C@H]1CN([C@@H](C)CO)C(=O)Cc2cc(NS(=O)(=O)c3cccs3)ccc2O[C@@H]1CN(C)Cc1ccc(Cl)c(Cl)c1 33.5% [at 8 µM]
COc1ccc(NC(=O)Nc2ccc3c(c2)[C@H]2C[C@H](CC(=O)N[C@@H](C)c4ccccc4)O[C@@H](CO)[C@H]2O3)cc1 -8.28% [at 2.1 µM]
Cc1ccccc1S(=O)(=O)N1[C@H](CO)[C@@H](c2ccc(C#CC3CC3)cc2)[C@@H]1C#N 34.7%
COc1ccccc1C#Cc1ccc([C@H]2[C@@H](C#N)N(C(=O)C3CC3)[C@H]2CO)cc1 22.1% [at 8 µM]
O=C(C[C@@H]1CC[C@@H](NC(=O)Nc2cc(F)ccc2F)[C@H](CO)O1)NCc1ccc2c(c1)OCO2 8.77%
C[C@@H]1CN([C@H](C)CO)C(=O)c2cc(NC(=O)Nc3cccc4ccccc34)ccc2O[C@@H](C)CCCCO[C@H]1CN(C)S(=O)(=O)c1cn(C)cn1 30.5% [at 35 µM]
CO[C@@H](CN(C)S(=O)(=O)c1ccc(C)cc1)[C@H](C)CN(C(=O)Nc1ccccc1F)[C@@H](C)CO -7.73% [at 8 µM]
CO[C@@H]1CN(C)C(=O)c2ccc(NS(=O)(=O)c3cn(C)cn3)cc2OC[C@@H](C)N(Cc2ccc(C(F)(F)F)cc2)C[C@H]1C 35.5% [at 8 µM]
C[C@@H]1CCCCO[C@@H](CN(C)S(=O)(=O)c2cn(C)cn2)[C@H](C)CN([C@H](C)CO)C(=O)c2cc(NS(=O)(=O)c3ccccc3)ccc2O1 -10.5% [at 0.5 µM]
CO[C@@H]1CN(C)C(=O)c2cc(NS(=O)(=O)c3cn(C)cn3)ccc2OC[C@@H](C)N(Cc2ccc(C(F)(F)F)cc2)C[C@H]1C 43.6%
CO[C@H]1CN(C)C(=O)c2cc(NC(=O)c3cccc(F)c3)ccc2OC[C@H](C)N(C(C)=O)C[C@@H]1C -4.07% [at 1.95 µM]
C[C@@H]1CN([C@H](C)CO)S(=O)(=O)c2ccc(C3=CCCCC3)cc2O[C@@H]1CN(C)Cc1ccncc1 19.4%
COc1ccc(S(=O)(=O)Nc2ccc3c(c2)OC[C@@H](C)N(C)C[C@@H](C)[C@H](OC)CN(C)C3=O)cc1 -9.73% [at 1.95 µM]
